# Only some compounds are listed: those with a hit (about 5% of all), similar ones and a draw of the others.
# VACV mCherry inh: vaccinia inhibition (mCherry reporter); Vaccinia virus mCherry reporter infection, fluorescence; hit rate 0.63% among 310,000; Potency, µM (highest dose often 36.5 µM), inactives show at the top dose activity change, negative = inhibition, most hits filed as inhibitors; calls by dose curve; tested in A549 cells; also: potency is read from the fitted curve at half-maximal effect; nearly all actives have a fitted effect of over 35% in size
# Vaccinia Venus: vaccinia inhibition (Venus reporter); Potency, µM (highest dose often 36.5 µM), for inactives: top-dose activity change, negative = inhibition, actives largely listed as inhibitors; hit rate 0.46% among 330,000; Vaccinia virus Venus reporter expression, fluorescence; calls by dose curve; tested in A549 cells; also: potency is read from the fitted curve at half-maximal effect; nearly all actives have a fitted effect of over 30% in size
# LmPK inhibitor: blocks Leishmania mexicana pyruvate kinase activity | Q27686 | purified LmPK, Kinase-Glo ATP luminescence, 1 h | Potency, µM (top dose mostly 57.5 µM), for inactives: at the highest dose activity change, negative = inhibition, hits mostly inhibitors | hit rate 0.37% among 290,000 | AID 1721; also: potency is read from the fitted curve at half-maximal effect
# Target sequence (Q27686 whole entry, looked up): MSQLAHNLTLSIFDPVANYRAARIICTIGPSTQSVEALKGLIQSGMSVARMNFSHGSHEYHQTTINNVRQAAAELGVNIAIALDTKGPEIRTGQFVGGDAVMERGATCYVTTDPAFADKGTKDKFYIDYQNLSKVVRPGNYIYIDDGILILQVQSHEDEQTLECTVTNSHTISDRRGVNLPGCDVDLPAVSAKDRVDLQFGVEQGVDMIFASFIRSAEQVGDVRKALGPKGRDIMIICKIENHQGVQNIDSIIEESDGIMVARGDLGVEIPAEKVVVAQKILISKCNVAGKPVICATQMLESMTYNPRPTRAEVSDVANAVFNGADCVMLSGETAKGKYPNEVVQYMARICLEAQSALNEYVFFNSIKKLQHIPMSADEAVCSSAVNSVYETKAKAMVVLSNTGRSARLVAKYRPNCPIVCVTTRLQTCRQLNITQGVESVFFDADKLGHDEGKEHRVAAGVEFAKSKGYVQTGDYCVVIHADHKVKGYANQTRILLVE
#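 ATP generated from ADP (0.1 mM) and PEP (0.5 mM) by 0.1 nM LmPK over 1 h at room temperature (pH 7.2 imidazole buffer) was detected by coupled luciferase luminescence. Values were normalized to uninhibited and no-enzyme wells.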
# Tb PYK inh: T. brucei pyruvate kinase inhibition | hit rate 0.12% among 410,000 | TbPYK enzyme, Kinase-Glo Plus ATP luminescence, 45 min | AID 624173 | Potency, µM (top dose mostly 76.8 µM), for the others: at the highest dose activity, negative = inhibition, usual class: inhibitors | Q57TT1; also: potency is read from the fitted curve at half-maximal effect; nearly all actives have a fitted effect of over 50% in size
#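 Luminescent Kinase-Glo Plus end-point after 45 min room-temperature reaction of T. brucei pyruvate kinase started with 130 uM ADP (final). Buffer TEA 50 mM pH 7.2 with KCl, MgCl2, BSA, Tween-20; titration-based qHTS with fitted concentration-effect curves.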
# HCMV inh: inhibitors of human cytomegalovirus; HFF cells, HCMV-luciferase reporter, 72 h; active compounds read low; activity change, negative = inhibition, % at 57.5 µM; hit rate 4.5% among 410,000; in the data active = activity change below about -60%; inconclusive = no clear call, values can overlap the other calls; inactive = above about -39%
#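 Steps: HFFs plated, 16 h 37C; compounds added; HCMV-luciferase added to MOI 1 PFU/cell; 72 h 37C; OneGlo reagent, 5 min room temperature; luminescence read, normalized to controls.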
# Active calls of the source: *; i = inactive; ? = inconclusive; nt = not tested or not shown; [ ] = another dose, or the depositor's remark. Unless noted, calls follow the shape of the dose curve; as a rule, active = well fitted curve in the direction sought with a large enough effect; inconclusive = small, poorly fitted or top-dose-only effect, or another doubt; inactive = no such curve, though single readings can be large; an effect the other way counts as inactive or inconclusive. % is scaled to controls: 0 for no effect and ±100 for the full control effect.
SMILES,VACV mCherry inh,Vaccinia Venus,LmPK inhibitor,Tb PYK inh,HCMV inh
Cc1ccc(C(=O)n2c(=S)nc3ccccn32)cc1,nt,nt,14µM*,nt,nt
COC(=O)Cc1c(C)nc2nc(-c3ccc(OC)cc3)[nH]n2c1=O,-20%,-7%,-12%,-7%,35
CCc1ccc(NC(=O)c2nc(S(=O)(=O)Cc3ccccc3)ncc2Cl)cc1,nt,nt,-1%,nt,-100*
O=C(CN1C(=O)/C(=C2\SC(=S)N(CCS(=O)(=O)O)C2=O)c2ccccc21)Nc1cccc(Br)c1,-17%,-8%,-4%,-11%,-22
Cc1cccc(NC(=S)NC2CCN(Cc3ccccc3)CC2)c1C,i,-19%,2%,-7%,-38
CCOc1ccc(NCc2cccn2-c2nnc(N3CCC(C(=O)NCCCN4CC(C)CC(C)C4)CC3)s2)cc1 (stereo not given),?,?,1%,-4%,-85*
N#C/C(=C\c1cn[nH]c1-c1ccccc1Br)C(=O)O,-13%,-10%,-1%,-4%,34
CCOCCCn1c(C)nc2c[n+](CC(=O)c3ccc4ccccc4c3)cc(Br)c21,-1%,-15%,-1%,0%,-37
CN(C)c1cccc(C(=O)Nc2nc3ccccc3[nH]2)c1,-30%,-24%,0%,0%,26
O=C(O)c1ccc(-c2nnn(Cc3ccccc3F)n2)cc1,nt,nt,-1%,1%,23
CCOc1ccc(C(O)(c2ccccc2)C(CN2CCCC2)c2ccccc2)cc1 (stereo not given),i,-21%,6%,-27%,?
Cc1ccc(C(=O)c2no[n+]([O-])c2C(=O)c2ccc(C)cc2)cc1,-2%,-4%,2%,-5%,-99*
CCOc1cc(/C=C2/C(=O)ON=C2C)ccc1OCc1ccc(F)cc1,-8%,-14%,-11%,-4%,-97*
Cc1ccc(S(=O)(=O)Nc2c(C)nn(C)c2C)cc1,-7%,-8%,6%,-2%,3
CN(C(=O)c1cc(-c2ccccc2)on1)C1CCCCC1,27%,10%,2%,-4%,33
COc1cnc(-c2ccccn2)nc1Sc1ccccc1,?,-27%,-10%,1%,-100*
Cc1csc[n+]1CC(=O)c1ccc(I)cc1,-14%,-17%,nt,nt,nt
N#Cc1ccccc1Cn1cc(/C=C/[N+](=O)[O-])c2ccccc21,?,?,3%,-8%,-101*
CN1C(=O)c2ccccc2Sc2ccc(NC(=O)NCc3ccc(Cl)cc3)cc21,?,?,nt,2%,-89*
CC1(C)CC2CC(C)(CN2/C=N/c2sc3c(c2C#N)CC(C)(C)NC3(C)C)C1 (stereo not given),-14%,?,-6%,-2%,-88*
O=C(COc1ccc(C(=S)N2CCOCC2)cc1)Nc1ccccc1C(F)(F)F,-19%,-13%,8%,5%,-87*
Cc1nnc2ccc(-c3cccc(NC(=O)c4ccc(Br)o4)c3)nn12,?,-9%,10%,-1%,?
CCN(CC)C(=O)c1sc2c(c1C)c(=O)n(Cc1ccccc1)c(=O)n2Cc1ccc(Cl)cc1,?,-19%,nt,3%,-18
CC(=O)C1=C(c2ccccc2)N(C(C)=O)n2c(C)nnc2S1,nt,nt,-1%,-2%,?
Nc1ccc(Oc2ccccc2-c2ccccc2)cc1,-23%,-19%,nt,3%,-82*
SMILES,VACV mCherry inh,Vaccinia Venus,LmPK inhibitor,Tb PYK inh,HCMV inh
O=C(N/N=C/c1ccc(N2CCCCC2)o1)c1ccccc1,-14%,-16%,-13%,22µM*,24
CCCc1c(C(=O)N/N=C(\C)c2ccccc2O)nnn1-c1nonc1N,?,-17%,nt,-1%,-36
O=C(NNC(=S)NCc1ccccc1)c1ccc2c(c1)OCO2,-9%,-21%,1%,-12%,-65*
O=C(COC(=O)c1ccccc1C(=O)c1ccc(Cl)c([N+](=O)[O-])c1)NC1CC1,?,10µM*,-5%,-12%,-99*
O=C(Nc1ccc(NC(=O)c2ccco2)nc1)c1cccnc1,-9%,3%,-4%,5%,107
COCCCNC(=O)c1cc(Sc2ccc(F)cc2)nc2ccccc12,-21%,-15%,1%,-1%,-61*
CC(=O)Cc1ccccc1OC(=O)c1ccco1,-11%,3%,1%,0%,1
CCN(CC)CCNc1nc(C(F)(F)F)nc2c1nnn2Cc1ccccc1,?,-16%,2%,5%,0
CCOc1ccc(C(=O)CCC(=O)Nc2ccccc2C)cc1,nt,nt,-6%,1%,22
COc1ccc2nc(C)cc(Nc3ccc(Cl)c(Cl)c3)c2c1,?,-29%,nt,-3%,-106*
O=C(NC1CC1)c1cccc(S(=O)(=O)N2CCOCC2)c1,nt,nt,nt,-4%,0
NC(=O)CC(NC(=O)Cc1cccc2ccccc12)c1ccc(NCc2ccc(F)cc2)c([N+](=O)[O-])c1 (stereo not given),-22%,?,1%,-4%,-5
O=C(N/C(=C/c1cccs1)C(=O)N1CCCCCC1)c1ccccc1,-10%,-13%,1%,1%,-98*
CCC1CCCCN1CCCNC(=O)c1cc2c(Cl)nc3ccc(C)cc3c2s1 (stereo not given),-28%,?,nt,1%,-106*
Cc1ccc(Cl)cc1N1CCN(C(=O)c2cn(CC(C)C)c(=O)c3c2c2ccccc2n3C)CC1,?,?,nt,2%,19
O=C(/C=C\c1ccco1)Nc1nc(-c2ccc3ccccc3c2)cs1,?,?,7%,-9%,-76*
O=C(Nc1ccc(Br)cc1)c1ccc(F)c(S(=O)(=O)N2CCCc3ccccc32)c1,?,?,nt,0%,-99*
CCc1c(C)nc2ncnn2c1N1CCC(C(=O)NCc2cccs2)CC1,i,-17%,6%,-11%,-26
Cc1ccc(OCc2ccc(C(=O)NCc3cccnc3)cc2)cc1C,-14%,-14%,0%,-17%,-72*
Cc1ccc2c(C)nc(Nc3nc(CSc4nnc(C)s4)cc(=O)[nH]3)nc2c1,nt,nt,-1%,-1%,-99*
O=S1(=O)CCC(N=Nc2c(O)n(Cc3ccccc3)c3ccccc23)C1 (stereo not given),nt,nt,3%,23%,-29
CCOc1ccc(S(=O)(=O)NCCC(=O)NCc2cccnc2)cc1,-22%,-5%,nt,2%,-8
Cc1[nH]c2ccc(-c3n[nH]c(=S)n3-c3ccccc3)cc2c1C,-7%,-18%,?,?,-30
CCc1ccc(OC(=O)Cc2ccc(OC)c(S(=O)(=O)N3CCOCC3)c2)cc1,nt,nt,nt,5%,-98*
CN=c1nc(-c2ccccc2)n(-c2ccccc2)s1,-15%,-25%,nt,7.9µM*,-24
O=C(Nc1ccc(Oc2ccccc2)nc1)C1CCCCN1Cc1ccc(OCCO)cc1 (stereo not given),nt,nt,0%,2%,1
COC(=O)C1=NN(N=O)C2(CC(=O)N(c3cc(C)cc(C)c3)C2=O)C1 (stereo not given),nt,nt,1%,nt,18
